# Screening data as filed in PubChem BioAssay.
# BAZ2B inh = blocks human BAZ2B; Q9UIF8; AlphaScreen BAZ2B-H3K14Ac peptide displacement; Potency, µM (titrated, usually from 114 µM), without a hit: top-dose activity change, negative = inhibition, actives largely listed as inhibitors; 4.4% of 360,000 active; further: potency means the concentration at half of the fitted maximal effect; on the % scale 0 is the no-effect control and ±100 the full control effect; nearly all actives have a fitted effect of over 60% in size
# Target sequence (Q9UIF8 whole entry, looked up): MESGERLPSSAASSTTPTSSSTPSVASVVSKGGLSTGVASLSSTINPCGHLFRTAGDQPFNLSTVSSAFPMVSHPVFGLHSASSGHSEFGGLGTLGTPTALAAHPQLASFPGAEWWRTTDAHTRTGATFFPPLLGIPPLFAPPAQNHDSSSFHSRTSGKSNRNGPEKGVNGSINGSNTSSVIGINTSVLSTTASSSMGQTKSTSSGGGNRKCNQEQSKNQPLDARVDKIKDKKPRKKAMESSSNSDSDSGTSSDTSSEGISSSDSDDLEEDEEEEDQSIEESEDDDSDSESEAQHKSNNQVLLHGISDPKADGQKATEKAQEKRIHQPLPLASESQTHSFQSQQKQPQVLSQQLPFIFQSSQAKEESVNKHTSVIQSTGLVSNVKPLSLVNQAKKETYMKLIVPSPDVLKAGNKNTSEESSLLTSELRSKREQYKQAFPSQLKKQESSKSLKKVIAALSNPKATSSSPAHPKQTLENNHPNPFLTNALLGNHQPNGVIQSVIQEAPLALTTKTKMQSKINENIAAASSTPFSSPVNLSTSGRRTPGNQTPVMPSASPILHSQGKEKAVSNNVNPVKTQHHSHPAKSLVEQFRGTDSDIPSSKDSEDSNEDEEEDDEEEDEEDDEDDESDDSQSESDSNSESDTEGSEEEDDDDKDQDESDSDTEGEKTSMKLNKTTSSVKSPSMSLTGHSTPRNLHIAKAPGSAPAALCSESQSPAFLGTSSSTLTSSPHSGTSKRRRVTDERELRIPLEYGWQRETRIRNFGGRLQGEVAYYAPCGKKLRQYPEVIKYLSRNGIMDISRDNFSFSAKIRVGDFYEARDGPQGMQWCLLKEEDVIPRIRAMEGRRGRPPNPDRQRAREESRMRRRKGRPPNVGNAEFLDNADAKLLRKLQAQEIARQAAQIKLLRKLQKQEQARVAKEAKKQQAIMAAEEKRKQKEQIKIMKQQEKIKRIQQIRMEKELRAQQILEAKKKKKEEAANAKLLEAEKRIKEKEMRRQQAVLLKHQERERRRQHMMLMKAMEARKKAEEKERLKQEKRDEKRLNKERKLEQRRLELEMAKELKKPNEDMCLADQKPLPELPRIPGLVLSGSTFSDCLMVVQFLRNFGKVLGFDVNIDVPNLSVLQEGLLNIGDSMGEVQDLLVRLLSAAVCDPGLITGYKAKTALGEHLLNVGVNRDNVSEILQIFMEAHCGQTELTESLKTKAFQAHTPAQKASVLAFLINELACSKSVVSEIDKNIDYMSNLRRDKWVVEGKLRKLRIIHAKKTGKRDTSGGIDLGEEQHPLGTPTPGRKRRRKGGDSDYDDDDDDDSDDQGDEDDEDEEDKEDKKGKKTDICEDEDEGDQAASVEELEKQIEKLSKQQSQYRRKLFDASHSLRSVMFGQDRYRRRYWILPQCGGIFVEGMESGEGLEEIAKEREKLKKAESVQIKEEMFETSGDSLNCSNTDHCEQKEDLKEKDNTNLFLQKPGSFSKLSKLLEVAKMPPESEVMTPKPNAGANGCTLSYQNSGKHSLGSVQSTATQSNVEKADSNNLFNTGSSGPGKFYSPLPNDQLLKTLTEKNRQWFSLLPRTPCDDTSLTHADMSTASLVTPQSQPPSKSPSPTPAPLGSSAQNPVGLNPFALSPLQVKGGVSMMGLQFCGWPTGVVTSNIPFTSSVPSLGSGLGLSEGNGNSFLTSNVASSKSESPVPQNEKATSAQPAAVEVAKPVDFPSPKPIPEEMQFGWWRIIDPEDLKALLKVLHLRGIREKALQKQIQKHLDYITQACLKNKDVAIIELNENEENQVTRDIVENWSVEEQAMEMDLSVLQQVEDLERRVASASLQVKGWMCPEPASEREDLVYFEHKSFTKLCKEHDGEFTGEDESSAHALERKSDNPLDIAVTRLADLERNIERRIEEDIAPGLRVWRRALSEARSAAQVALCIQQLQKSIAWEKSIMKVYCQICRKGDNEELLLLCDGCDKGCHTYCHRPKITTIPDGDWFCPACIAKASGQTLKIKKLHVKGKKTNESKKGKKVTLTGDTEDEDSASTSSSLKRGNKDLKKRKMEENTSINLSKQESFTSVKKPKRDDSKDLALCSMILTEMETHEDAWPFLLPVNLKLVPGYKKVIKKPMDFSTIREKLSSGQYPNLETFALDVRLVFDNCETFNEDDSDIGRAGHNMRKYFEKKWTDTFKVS
#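 AlphaScreen displacement of biotin-H3(5-23)K14Ac peptide (50 nM final) from BAZ2B (50 nM final) in PBS pH 7.4, 0.01% Tween-20; complex preformed 30 min RT, then compounds (top 110 uM) 30 min RT, beads 20 min dark.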
# HP1b binding inh = inhibitors of HP1-beta chromodomain binding to methylated histone tails. P83916. AlphaScreen HP1-beta / biotin-H3K9me3 peptide binding. Potency, µM (doses to about 114 µM), for inactives: at the highest dose activity change, negative = inhibition, actives largely listed as inhibitors. 0.56% of 390,000 active. AID 540317; further: potency means the concentration at half of the fitted maximal effect; nearly all actives have a fitted effect of over 70% in size
#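 AlphaScreen: HP1-beta (50 nM) preformed 30 min with biotin-H3(1-18)K9me3 peptide (50 nM) in PBS pH 7.4, 0.01% Tween-20. Compound added for 30 min at RT, then streptavidin donor/nickel chelate acceptor beads (10 ug/mL) for 30 min.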
# PLK1 PBD block = PLK1 (human) polo-box domain binding inhibition; Potency, µM, for inactives: max response, negative = inhibition, most hits filed as inhibitors; Plk1 PBD binding of FITC phosphopeptide, fluorescence polarization; P53350; 2.8% of 360,000 active; further: potency means the concentration at half of the fitted maximal effect; series mostly up to about 57 µM; on the % scale 0 is the no-effect control and ±100 the full control effect; nearly all actives have a fitted effect of over 65% in size
# JMJD2A Tudor inh = inhibitors of human JMJD2A Tudor domain | AID 504339 | O75164 | Potency, µM (titrated, usually from 114 µM), without a hit: at the highest dose activity change, negative = inhibition, hits mostly inhibitors | AlphaScreen JMJD2A-Tudor / H3K4me3 peptide binding | 4.4% of 390,000 active; further: potency means the concentration at half of the fitted maximal effect; on the % scale 0 is the no-effect control and ±100 the full control effect; nearly all actives have a fitted effect of over 50% in size
# G9a block = inhibitors of human histone lysine methyltransferase G9a; Q96KQ7; G9a H3K9 monomethylation, AlphaScreen, 2 h; Potency, µM (top dose mostly 102 µM), for the others: at the top dose activity, negative = inhibition, actives largely listed as inhibitors; 8.8% of 350,000 active; AID 504332; further: potency means the concentration at half of the fitted maximal effect; on the % scale 0 is the no-effect control and ±100 the full control effect; nearly all actives have a fitted effect of over 75% in size
#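 Step 1: enzyme (final 20 nM) with compound, 15 min RT. Step 2: substrate peptide 500 nM and SAM 20 uM, 2 h RT. Step 3: anti-H3K9me1 antibody and AlphaScreen beads, 10 min, then plate read.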
# PI5P4Ka inh = blocks human PI5P4K alpha kinase activity; max response, %; PI5P4Kalpha enzyme, ADP-Glo luminescence, 60 min; active compounds read low; 1.2% of 330,000 active; AID 652105; active means max response of -50% or lower; inconclusive means between -30% and -50%; inactive means -30% or higher; further: value at the top dose of about 77 µM; on the % scale 0 is the no-effect control and ±100 the full control effect
#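 Compounds were pin-transferred onto PI5P4Kalpha and substrate in HEPES pH 7.4 buffer with EGTA, CHAPS and 5% DMSO. ATP (5 microM final) started the reaction, which ran 60 minutes at room temperature before ADP-Glo detection.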
# Numbers without * were called inactive; ? = inconclusive; nt = no result given; [ ] = remark or other dose. Only some compounds are listed: those with a hit (about 12% of all), similar ones and a draw of the others. Unless noted, the call rests on the fitted dose curve; in most records, active means well fitted curve in the direction sought with a large enough effect; inconclusive means small, poorly fitted or top-dose-only effect, or another doubt; inactive means no such curve, though single readings can be large; an effect the other way counts as inactive or inconclusive.
SMILES,BAZ2B inh,HP1b binding inh,PLK1 PBD block,JMJD2A Tudor inh,G9a block,PI5P4Ka inh
O=C(COc1ccccc1)Nc1ccc2nc(SCCOc3ccccc3)sc2c1,-36%,62%,nt,-11%,2%[59 µM],nt
COc1cc(C(=O)N2CCN(C3CCCCC3)CC2)cc(OC)c1OC,?,?,-9%,56µM*,nt,-2
Cc1ccc(SCc2c(C(=O)N/N=C/c3ccc(C)o3)nnn2-c2nonc2N)cc1,nt,nt,-12%,nt,nt,-55*
COc1ccc(S(=O)(=O)N2CCC(N3CCCC3)CC2)cc1,56µM*,-4%,-10%,25µM*,8.9µM*,-7
Cc1ccc(C(=O)NCC(c2cccnc2)N2CCc3ccccc3C2)cc1C (stereo not drawn),13µM*,7%,nt,?,?,nt
CC(=O)Oc1ccc2c(c1)Oc1cc(OC(C)=O)ccc1C21OC(=O)c2ccccc21,-3%,27%,6.7µM*,-16%[57.1 µM],1%[59 µM],-7
CCN(CC)C(=O)c1sc(NC(=O)C(C)Sc2nc(-c3ccccc3)cc(C(F)(F)F)n2)c(C(=O)OC)c1C (stereo not drawn),-5%,-23%,nt,-11%,3.5µM*,nt
COc1ccc(-c2nnc(C3CCN(S(=O)(=O)c4cccc(Cl)c4)CC3)o2)cc1,-8%,25%,nt,?,11µM*,nt
O=[N+]([O-])c1cc(/C=N\Nc2nc(-c3ccccc3)cs2)ccc1O,13µM*,?,?,?,11µM*,-63*
C=CCc1ccc(OCCCCN2CCC(C)CC2)c(OC)c1,?,-24%,-14%,2.8µM*,?,2
COc1ccc(-c2cn3cccnc3n2)cc1NC(=O)Nc1cc(C)ccc1C,?,7%,nt,-27%,?,nt
CCOC(=O)c1ccccc1-c1csc(NS(=O)(=O)c2ccc(Cl)cc2)n1,56µM*,20%,?,-11%,-35%[59 µM],-4
O=C1NN(c2ccc(F)c(Cl)c2)C(=O)/C1=C\c1cccc(OC(=O)c2cccs2)c1,?,?,1.1µM*,79µM*,20µM*,-82*
CC(=O)N1CCc2cc(Br)cc(S(=O)(=O)N3CCN(c4cccc(C(F)(F)F)c4)CC3)c21,1%,35%,nt,-9%,-18%[59 µM],nt
COc1ccc(CNC(=O)CC2N=C3c4ccccc4N=C(SCC(=O)Nc4ccc(C(C)C)cc4)N3C2=O)cc1 (stereo not drawn),-15%,17%,nt,-29%,-7%[59 µM],nt
COCCSc1ccccc1C(=O)Nc1cc(C)ccn1,5%,32%,-9%,3%,-22%,5
COc1ccccc1CNCC(c1ccccc1)c1ccccc1,50µM*,nt,nt,nt,40µM*,nt
CC(=O)C1=C(O)C(=O)N(Cc2ccccc2)C1c1ccc(F)cc1 (stereo not drawn),-4%,34%,-2%,-16%,13%,2
Cc1c(I)c(=O)n(-c2ccccc2)n1C,nt,nt,nt,nt,31%[59 µM],nt
c1ccc(-c2csc(NNC3=NCCCCC3)n2)cc1,?,?,24µM*,-2%[11.4 µM],10µM*,5
COc1cccc(NC(=O)c2ccc(-c3nc(COc4ccccc4)c(C)o3)cc2)c1,6%,36%,nt,-17%,0%[59 µM],nt
COc1cc(NC(=O)c2ccc(-c3nc(CSc4ccccc4)c(C)o3)cc2)cc(OC)c1,-18%,23%,nt,-25%,-39%[59 µM],nt
COCCCn1c(SCC(=O)NC2CCCC2)nnc1-c1cccs1,5%,-8%,-5%,-14%,12%,-9
Cc1cc2nc(CS)[nH]c2cc1C,-13%,12%,?,-20%,10µM*,-29
CC(C)(C)n1nnnc1C(c1cccnc1)N(Cc1ccccc1)Cc1ccco1 (stereo not drawn),-5%,7%,-4%,-21%,34%[12.7 µM],5
SMILES,BAZ2B inh,HP1b binding inh,PLK1 PBD block,JMJD2A Tudor inh,G9a block,PI5P4Ka inh
CC1(C)Cc2c(cnn2-c2ccccc2)C(NC(=O)CCc2ccc(=O)[nH]n2)C1 (stereo not drawn),4%,9%,0%,-14%,nt,1
COc1cccc2c1ncc1c(-c3ccc(C)cc3)nn(-c3cccc([N+](=O)[O-])c3)c12,2%,56%,nt,-18%,53%[59 µM],nt
Cc1ccc(-n2c(C)c([N+](=O)[O-])c3ccc(O)cc32)cc1,-4%,nt,nt,nt,50µM*,nt
COc1ccc(CCNC(=O)CCNC(=O)c2ccccc2Cl)cc1,3%,7%,-4%,-3%,-2%,19
COc1ccc(Br)cc1CNC(C)c1ccccc1 (stereo not drawn),-3%,40%,-11%,-25%,-10%[59 µM],3
Cc1ccc(C)c(OCC(=O)N(Cc2ccccc2)c2c(N)n(Cc3ccccc3)c(=O)[nH]c2=O)c1,nt,11%,-12%,-14%,nt,-14
COc1ccc(Cl)cc1Nc1nc(N)c2ccccc2n1,-11%,35%,1%,-10%,79µM*,25
C/C=C/c1ccc(OCC(=O)O)c(OC)c1,-16%,-5%,-6%,-15%,3%,-3
O=Cc1cn(CC(=O)N2CCCc3ccccc32)c2ccccc12,11%,?,2.7µM*,?,2%[59 µM],-69*
CC(=O)Nc1ccc(NC(=O)COC(=O)c2ccccn2)cc1,50µM*,36%,-9%,-5%[57.1 µM],45µM*,2
N=c1n(CCO)c2ccccc2n1Cc1ccccc1F,-3%,23%,nt,-9%,5%[59 µM],nt
CCCc1cc(=O)n2[nH]c(C)c(-c3ccc(OC)cc3)c2n1,-33%,7%,?,-23%,nt,3
Nc1nc(SCC(=O)N2N=C3/C(=C/c4ccco4)CCCC3C2c2ccco2)n[nH]1 (stereo not drawn),50µM*,-8%,-9%,-33%,?,-52*
COc1cccc2c1C1COC3C4CC(C(=O)O)C(C(C2)N13)N4C (stereo not drawn),nt,22%,1%,13µM*,nt,-6
COc1ccc(OC)c(C2CC(=O)NC(SC)=C2C#N)c1 (stereo not drawn),6%,38%,-5%,-14%,?,2
CCOC(=O)CC(NC(=O)Cn1nnc(-c2ccc(C(F)(F)F)cc2)n1)c1ccc(C)cc1 (stereo not drawn),-12%,16%,nt,-20%,3%[59 µM],nt
CCOC(=O)C1CCN(Cc2nc3ccccc3c(=O)n2-c2ccc(F)cc2)CC1,-7%,14%,-16%,-17%,?,20
O=C(NNc1ccc([N+](=O)[O-])cc1[N+](=O)[O-])C1C2CCCCC21 (stereo not drawn),-16%,-4%,-9%,-24%,?,-1
COc1cc(C#Cc2c(-c3cncn3C)n(C)c3ccc(-c4ccc(CN5CCOCC5)cc4)cc23)cc(OC)c1,nt,4%,1%,8.9µM*,nt,1
CCOC(=O)C1CCCN(C(=O)Cc2ccc(OC)c(OC)c2)C1 (stereo not drawn),9%,13%,-12%,-24%,20%[59 µM],-2
